Measured values taken from PubChem BioAssay (NCATS).
Inconclusive results are not listed. Where a call stands in place of a potency, no number is given. Values without a mark were called inactive. Activity calls are given as the source filed them. Calls come from the whole dose curve; as a rule, active = well fitted curve in the direction sought with a large enough effect; inconclusive = small, poorly fitted or top-dose-only effect, or another doubt; inactive = no such curve, though single readings can be large; an effect the other way counts as inactive or inconclusive. Bridge positions count the residues as written; N and C are the ends. Square brackets hold non-standard residues; d marks the D form. Side chains are listed from the residue outwards. Peptide text beside a SMILES is read from it. * marks the point of attachment. Phg(4-OMe) = COc1ccc([C@H](N)C(=O)O)cc1; d(aIle) = CC[C@H](C)[C@@H](N)C(=O)O; d(aThr) = C[C@@H](O)[C@@H](N)C(=O)O; NMeF = CN[C@@H](Cc1ccccc1)C(=O)O; Isobutyryl = CC(C)C(=O)*

Assays:
[1] = tested on: Zika virus NS2B-NS3 protease (linked construct); assay: Primary screen NINDS Rhodamine qHTS for Zika virus inhibitors (AID 1347160); note: nearly all actives have a fitted effect of over 55% in size; note: potency is the fitted concentration of half-maximal effect
Outline: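 Percent inhibition, normalized to uninhibited and enzyme-free controls, is fitted to a 4-parameter Hill equation. Fluorescence change comes from a 15-min cleavage of 1.5 microM bis-peptide Rhodamine110 substrate by 25 nM linked NS2B-NS3 at room temperature.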

[2] = qHTS for H2AX Agonists against the NCATS CANVASS Library (AID 1347378); note: potency is the fitted concentration of half-maximal effect
Outline: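 CHO-K1 cells were plated overnight at 37C, then exposed to compounds (concentration series, 0.76% DMSO final) for 3 hr at 37C. Lysates received Eu-cryptate anti-pH2AX (S139) and d2 anti-H2AX antibodies; after 24 hr at room temperature, TR-FRET 665/620 nm ratio was read.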

[3] = qHTS for Activators of p53 Stress Response Pathway screened against the NCATS CANVASS Library (AID 1347388)
Outline: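 Beta-lactamase reporter driven by p53 response elements in HCT-116 cells, read as the 460 nm/530 nm emission ratio after CCF4 loading, following 16 h of exposure to an 11-point series. Cell viability was measured in the same wells by CellTiter-Glo luminescence.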

[4] = HEK-293 Cancer Cell Toxicity qHTS against the NCATS CANVASS Library (AID 1347355); note: nearly all actives have a fitted effect of over 65% in size; note: potency is the fitted concentration of half-maximal effect
Outline: (§1)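 qHTS cytotoxicity: compounds tested in 11 concentrations on 1000 seeded cells per well over 72 h; bortezomib served as control; signal from CellTiter-Glo luminescence.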

[5] = Secretion counterscreen for inhibitors of the SERCaMP assay screened against the NCATS CANVASS Library (AID 1347390);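 note: light from luciferase secreted into medium read as a measure of general secretion; series mostly up to about 77 µM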
Outline: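 SH-SY5Y cells expressing constitutively secreted GLuc, 1000 cells/well, attached 4 h at 37C, then exposed to compounds (0.001 - 77 uM, 11-pnt series) for 20 h. Coelenterazine added; luminescence read to flag secretory-pathway interferers.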

[6] = Redox Reaction Profiling qHTS: Assay Interference Panel against the NCATS CANVASS Library (AID 1347401)
Outline: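 Cell-free redox surrogate: 5 uM resazurin + 200 uM DTT, 50 mM HEPES pH 7.3/50 mM NaCl; cpds pinned, 11-pt qHTS; Ex525/Em598 read t0 and t=15 min, dark.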

[7] = OV-SAHO Cancer Cell Toxicity qHTS against the NCATS CANVASS Library (AID 1347348); note: nearly all actives have a fitted effect of over 55% in size; note: potency is the fitted concentration of half-maximal effect
Outline: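 Per well, 1000 cells; exposure 72 h with compound at 11 final concentrations; readout CellTiter-Glo luminescence.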

[8] = COV-362 Cancer Cell Toxicity qHTS against the NCATS CANVASS Library (AID 1347352); note: potency is the fitted concentration of half-maximal effect
Outline: as §1

[9] = NCATS anti-infectives library activity on HEK293 viability as a counter-qHTS vs the C. elegans viability qHTS (AID 1745854);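 note: HEK293 cells exposed to compounds for 24 hr before the viability read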
Outline: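 Cytotoxicity in human HEK293 cells is measured by ATP-dependent CellTiter-Glo luminescence following a 24 hr incubation with titrated library compounds at 37C. Top final concentration is 41.7 uM.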

[10] = KB-8-5-11 Cancer Cell Toxicity qHTS against the NCATS CANVASS Library (AID 1347364); note: nearly all actives have a fitted effect of over 75% in size; note: potency is the fitted concentration of half-maximal effect
Outline: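 Natural products were titrated in 11 points onto KB-8-5-11 cells, 500 per well, and cytotoxicity was scored from CellTiter-Glo luminescence after 72 hr culture.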

SMILES: CC(C)[C@]12CC[C@@]3(C)[C@H](C)CC[C@H](O)[C@@]3(CC1)c1cc3c(cc12)[nH]c1ccccc13
- Potency [1]: 27.7 µM (active)
- Potency [2]: inactive
- Potency [3]: inactive

SMILES: COC12OC1(C13OC1(OC)C(=O)c1cc4cc(C)oc(=O)c4c(O)c1C3O)C(O)c1c(cc3cc(C)oc(=O)c3c1O)C2=O (stereo unspecified)
- Potency [1]: 3.11 µM (active)
- Potency [4]: inactive
- Potency [2]: inactive
- Potency [3]: inactive
- Potency [5]: inactive

SMILES: C/C=C(/C)c1c(Cl)c(O)c(C)c2c1Oc1c(Cl)c(O)c(Cl)c(C)c1C(=O)O2
- Potency [1]: 1.96 µM (active)
- Potency [4]: inactive
- Potency [2]: inactive
- Potency [5]: inactive
- Potency [6]: inactive

SMILES: COc1ccc2[nH]c3c(c2c1)CCN1C[C@H]2C[C@@H](OC(=O)c4cc(OC)c(OC)c(OC)c4)[C@H](OC)[C@@H](OC)[C@H]2C[C@H]31
- Potency [1]: inactive
- Potency [4]: 20.9 µM (active)
- Potency [3]: inactive
- Potency [6]: inactive

SMILES: CCC(=O)CCCCC[C@@H]1NC(=O)[C@H]2CCCCN2C(=O)[C@H](C(C)C)NC(=O)[C@H](Cc2cn(OC)c3ccccc23)NC1=O
- Potency [1]: 13.9 µM (active)
- Potency [7]: 14.9 µM (active)
- Potency [8]: 18.8 µM (active)
- Potency [5]: inactive
- Potency [6]: inactive

SMILES: CC(C)=CCC[C@]12c3cc4c(cc3CC[C@@]1(C)[C@H](C)CC[C@@H]2O)[nH]c1ccccc14
- Potency [1]: 24.7 µM (active)
- Potency [8]: inactive
- Potency [2]: inactive
- Potency [5]: inactive
- Potency [6]: inactive

SMILES: C=C[C@@]1(C)CC[C@@H]([C@H](C)C(=O)/C=C/C(C)(C)O)O1
- Potency [1]: 55.3 µM (active)
- Potency [4]: 26.4 µM (active)
- Potency [2]: inactive
- Potency [3]: inactive
- Potency [5]: inactive

SMILES: C/C=C(/C)c1cc(O)c(C)c2c1Oc1cc(O)cc(C)c1C(=O)O2
- Potency [1]: 24.7 µM (active)
- Potency [7]: inactive
- Potency [2]: inactive
- Potency [6]: inactive

SMILES: C[C@]12CC[C@]3(C1)[C@H](CC2=O)C[C@@H](OC(=O)c1ccccc1)[C@H]1[C@](C)(C(=O)O)CCC[C@@]13C
- Potency [1]: 19.6 µM (active)
- Potency [8]: inactive
- Potency [4]: 13.2 µM (active)
- Potency [2]: inactive
- Potency [3]: inactive
- Potency [6]: inactive

SMILES: O=c1cc(-c2ccc(O)c(O)c2)oc2cc(O[C@@H]3O[C@H](CO)[C@@H](O)[C@H](O)[C@H]3O)cc(O)c12
- Potency [1]: 17.5 µM (active)
- Potency [3]: inactive
- Potency [9]: inactive

SMILES: C=CC(CCCCC)C1C(=O)NC(=O)C1C(=O)C1C2C(C)CC(C(=O)O)CC2CC1(O)C(=O)/C=C/C (stereo unspecified)
- Potency [1]: 6.21 µM (active)
- Potency [8]: inactive
- Potency [2]: inactive
- Potency [5]: inactive

SMILES: C/C1=C/[C@@H](C)[C@H](O)[C@@H](O)/C=C/CC/C=C/C(=O)O[C@@H]1[C@H](C)C(=O)CCCC1CC(=O)NC(=O)C1
- Potency [1]: inactive
- Potency [7]: inactive
- Potency [10]: inactive
- Potency [3]: inactive
- Potency [5]: inactive
- Potency [6]: inactive

SMILES: C/C=C(/C)c1c(Cl)c(OC)c(C)c2c1Oc1c(Cl)c(O)c(Cl)c(C)c1C(=O)O2
- Potency [1]: 1.39 µM (active)
- Potency [4]: inactive
- Potency [6]: inactive

SMILES: O[C@H]1c2ccccc2-c2c3c(cc4c2[C@@H]1NCC4)OCO3
- Potency [1]: 49.3 µM (active)
- Potency [7]: inactive

SMILES: C[C@]12CCC[C@](C)(C(=O)O)[C@@H]1CC[C@@]1(C)c3cocc3CC[C@H]21
- Potency [1]: 15.6 µM (active)
- Potency [4]: inactive
- Potency [2]: inactive
- Potency [3]: inactive
- Potency [6]: inactive

SMILES: COc1c(O)cc2c(c1O)C(=O)c1c(coc1C)C2=O
- Potency [1]: 9.84 µM (active)
- Potency [7]: inactive
- Potency [8]: inactive
- Potency [4]: inactive
- Potency [2]: inactive

SMILES: CC(C)C[C@@H]1c2c(O)c(C=O)c(O)c(C=O)c2O[C@]2(C)C=C[C@@H](C(C)C)C[C@H]12
- Potency [1]: 13.9 µM (active)
- Potency [4]: inactive
- Potency [10]: inactive

SMILES: CN1CC[C@]2(c3cccc4c3N[C@H]3N(C)CC[C@@]43[C@]34CCN(C)[C@H]3Nc3ccccc34)c3ccccc3N[C@H]12
- Potency [1]: inactive
- Potency [7]: 16.7 µM (active)
- Potency [4]: 7.43 µM (active)
- Potency [3]: inactive
- Potency [6]: inactive

SMILES: CC[C@H](C)[C@H]1NC(=O)[C@@H](NC(=O)C(C)C)[C@@H](C)OC(=O)[C@H](COC(=O)CNC(C)=O)NC(=O)[C@@H]([C@@H](C)O)NC(=O)[C@H](Cc2ccccc2)N(C)C(=O)[C@H](c2ccc(OC)cc2)NC1=O (Isobutyryl-T[d(aIle)][Phg(4-OMe)][NMeF][d(aThr)]S([Gly-Ac]); ester 1-C)
- Potency [1]: inactive
- Potency [4]: inactive
- Potency [10]: inactive
- Potency [2]: inactive
- Potency [3]: inactive
- Potency [6]: inactive

SMILES: C=C1CC[C@@H](O[C@H]2C[C@@](O)([C@H](C)NC(=O)c3[nH]c(C)c(Cl)c3Cl)[C@H](O)[C@@H](C)O2)[C@@H]2C=C[C@H](C)C(/C(O)=C3/C(=O)[C@H](C(C)C)N([C@@H]4O[C@H](C)[C@H](OC(N)=O)[C@H](OC(C)=O)[C@@H]4OC)C3=O)[C@@H]12 (stereo partly specified)
- Potency [1]: 15.6 µM (active)
- Potency [4]: inactive
- Potency [10]: inactive
- Potency [5]: inactive

SMILES: CC(=O)Oc1cc2c(c(OC(C)=O)c1C1CCc3cc(Cl)c(Cl)n31)C(=O)n1c-2cc(Cl)c1Cl (stereo unspecified)
- Potency [1]: 3.92 µM (active)
- Potency [7]: 7.47 µM (active)
- Potency [8]: 9.41 µM (active)
- Potency [10]: 14.8 µM (active)
- Potency [2]: inactive

SMILES: Cc1occ2c1C(=O)c1c(cc(O)c(O)c1O)C2=O
- Potency [1]: 13.9 µM (active)
- Potency [2]: 24.4 µM (active)
- Potency [5]: inactive
- Potency [6]: inactive

SMILES: C=C(C)CC[C@H](Cc1c(O)cc(O)c2c1O[C@H](c1ccc(O)cc1)CC2=O)C(=C)C
- Potency [1]: 15.6 µM (active)
- Potency [4]: inactive
- Potency [3]: inactive
- Potency [6]: inactive
